Reference: PubChem BioAssay (NCATS)
Inconclusive results are not listed. Activity calls are given as the source filed them. The call rests on the fitted dose curve; in most records, active means well fitted inhibition curve with a large enough effect; inconclusive means small, poorly fitted or top-dose-only effect; inactive means flat fitted curve, though single readings scatter. Where a SMILES comes first, the peptide text is derived from it. Bridges are numbered along the chain shown (N, C = ends). [ ]: non-standard residue; d: D form. Orn = NCCC[C@H](N)C(=O)O; Mpa = O=C(O)CCS

What follows are compounds tested against Luciferin 4-monooxygenase (Photinus pyralis) (UniProt P08659) (assay: Biochemical firefly luciferase enzyme assay for NPC (AID 624030;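 further: purified P. pyralis luciferase at 10 nM with luciferin and ATP substrate; 0% = DMSO and -100% = full luciferase inhibition by PTC124 control; nearly all actives have a fitted effect of over 70% in size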)). Settings: purified P. pyralis luciferase, luminescence, 5 min; series mostly up to 58.6 µM; activity change, negative = inhibition: at the top concentration.
Summary of the method: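 Counter-screen for direct inhibition of the luciferase enzyme by approved-drug library compounds, run at 10 nM enzyme in 50 mM Tris acetate (final). Luminescence was read within 5 min of enzyme-buffer addition and normalized to PTC124 versus DMSO (0%).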

Luciferin 4-monooxygenase (Photinus pyralis), sequence (P08659 whole entry, looked up): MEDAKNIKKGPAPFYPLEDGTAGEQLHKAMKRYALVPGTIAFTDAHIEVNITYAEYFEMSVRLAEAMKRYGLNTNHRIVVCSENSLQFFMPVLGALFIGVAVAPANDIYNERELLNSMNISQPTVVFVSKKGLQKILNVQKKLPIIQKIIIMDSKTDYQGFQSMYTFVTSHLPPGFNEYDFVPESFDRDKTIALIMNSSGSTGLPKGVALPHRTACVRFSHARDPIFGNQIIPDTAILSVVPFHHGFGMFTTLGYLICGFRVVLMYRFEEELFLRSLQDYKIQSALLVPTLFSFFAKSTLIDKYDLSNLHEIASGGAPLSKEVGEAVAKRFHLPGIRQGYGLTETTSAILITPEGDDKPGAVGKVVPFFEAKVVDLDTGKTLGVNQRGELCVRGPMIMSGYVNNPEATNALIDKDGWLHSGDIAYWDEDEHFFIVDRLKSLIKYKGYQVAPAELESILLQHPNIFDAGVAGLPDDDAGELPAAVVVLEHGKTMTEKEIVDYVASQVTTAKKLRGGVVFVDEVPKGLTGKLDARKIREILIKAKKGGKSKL

Structure (SMILES) | activity change, negative = inhibition | Potency
O=P(O)(O)OC(Cn1cncn1)(Cn1cncn1)c1ccc(F)cc1F | -3.91% (inactive) | –
O=[N+]([O-])c1ccc(Oc2ccc(N=C=S)cc2)cc1 | -9.39% (inactive) | –
Nc1c(CC(=O)O)cccc1C(=O)c1ccccc1 | – | inactive
Cc1cc(-n2c(=O)[nH]c(=O)n(C)c2=O)ccc1Oc1ccc(S(=O)(=O)C(F)(F)F)cc1 | -5.79% (inactive) | –
CCCC(CCC)C(N)=O | -1.75% (inactive) | –
CCCCC(=O)O | – | inactive
OCC(O)COc1ccc(Cl)cc1 (stereo not given) | -3.38% (inactive) | –
CN(C(=O)CO)c1c(I)c(C(=O)NCC(O)CO)c(I)c(C(=O)NCC(O)CO)c1I (stereo not given) | -1.93% (inactive) | –
CCCC(=O)N1CCCN(c2nc(N)c3cc(OC)c(OC)cc3n2)CC1 | -9.35% (inactive) | –
CCCCCCCCCCCCCCCC(=O)OC/C=C(C)/C=C/C=C(C)/C=C/C1=C(C)CCCC1(C)C | -1.07% (inactive) | –
O=C(OCCO)c1ccccc1O | -1.06% (inactive) | –
NCCCNCCCCNC(=O)C(O)NC(=O)CCCCCCN=C(N)N (stereo not given) | 9.86% (inactive) | –
CCOc1ccc(N=C(C)Nc2ccc(OCC)cc2)cc1 | 1.3% (inactive) | –
OC(CN1CCCCC1)c1cc(-c2ccccc2)on1 (stereo not given) | -8.42% (inactive) | –
CCOC(=O)COc1ccc2c(C)c(CCN(CC)CC)c(=O)oc2c1 | 1.49% (inactive) | –
CCCCCCCC/C=C\CCCCCCCC(=O)OC[C@@H](O)[C@H]1OC[C@H](O)[C@H]1O | 0.0376% (inactive) | –
CC(CC(c1ccccc1)c1ccccc1)NC(C)(C)C (stereo not given) | 6.3% (inactive) | –
O.O=C([O-])CC([S-])C(=O)[O-].[Au+].[Na+].[Na+] (stereo not given) | -0.384% (inactive) | –
O=C1C(c2[nH]c3ccc(S(=O)(=O)O)cc3c2O)=Nc2ccc(S(=O)(=O)O)cc21 | – | inactive
C1CNCCN1 | -0.892% (inactive) | –
C[N+](C)(CCCCCC[N+](C)(C)C1c2ccccc2-c2ccccc21)C1c2ccccc2-c2ccccc21 | 10.1% (inactive) | –
CN1CC(O)c2cc(N=NC(N)=O)c(O)cc21 (stereo not given) | -3.68% (inactive) | –
O=P(O)(O)C(Sc1ccc(Cl)cc1)P(=O)(O)O | 15.5% (inactive) | –
NCCCC[C@H](NC(=O)[C@@H]1CCCN1C(=O)[C@@H]1CSSC[C@H](NC(=O)CNC(=O)CNC(=O)CN)C(=O)N[C@@H](Cc2ccc(O)cc2)C(=O)N[C@@H](Cc2ccccc2)C(=O)N[C@@H](CCC(N)=O)C(=O)N[C@@H](CC(N)=O)C(=O)N1)C(=O)NCC(N)=O (H-GGGCYFQNCPKG-NH2; disulfide 4-9) | 1.01% (inactive) | –
CCCCCCCCCCCCCCCC(=O)OC[C@@H](COP(=O)([O-])OCC[N+](C)(C)C)OC(=O)CCCCCCCCCCCCCCC | -0.9% (inactive) | –
CCOc1ccc(C[C@H]2NC(=O)CCSSC[C@@H](C(=O)N3CCC[C@H]3C(=O)N[C@@H](CCCN)C(=O)NCC(N)=O)NC(=O)[C@H](CC(N)=O)NC(=O)[C@H]([C@@H](C)O)NC(=O)[C@H]([C@@H](C)CC)NC2=O)cc1 ([Mpa][dY](Et)ITNCP[Orn]G-NH2; disulfide 1-6) | -1.09% (inactive) | –
CC(=O)[C@@]1(O)CC[C@H]2[C@@H]3C=C(Cl)C4=CC(=O)CC[C@]4(C)[C@H]3CC[C@@]21C | -8.42% (inactive) | –
COc1cc2[nH]c(C)c(CCN3CCN(c4ccccc4)CC3)c2cc1OC | -0.437% (inactive) | –
CCOC(=O)Nc1ccc2c(c1)N(C(=O)CN(C)C)c1ccccc1CC2 | -4.43% [at 123 µM] (inactive) | –
CC(=O)OC[C@H]1O[C@@H](O[C@H]2[C@H](O)[C@@H](OC(=O)c3ccccc3C(=O)O)[C@H](O)O[C@@H]2COC(C)=O)[C@H](O)[C@@H](OC(=O)c2ccccc2C(=O)O)[C@@H]1O | -1.48% (inactive) | –
